The target of assay [1] is Thyrotropin receptor (Homo sapiens) (UniProt P16473). Description: qHTS assay to identify small molecule agonists of the thyroid stimulating hormone receptor (TSHR) signaling pathway (AID 1224843; calls by dose curve; note: nearly all actives have a fitted effect of over 45% in size; note: potency is the fitted concentration of half-maximal effect; for activation: % is set by controls: 0 for no effect and ±100 for the full control effect). The gist of the method: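 A cell-based cAMP HTRF format was run in TSHR-transfected HEK293 cells, 800 per well. Treatment: 30 min, room temperature. Detection: 1 h with labelled cAMP and anti-cAMP cryptate. Concentration-response over 15 points, three replicates.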
Chain of Thyrotropin receptor (Homo sapiens) (P16473 whole entry, looked up): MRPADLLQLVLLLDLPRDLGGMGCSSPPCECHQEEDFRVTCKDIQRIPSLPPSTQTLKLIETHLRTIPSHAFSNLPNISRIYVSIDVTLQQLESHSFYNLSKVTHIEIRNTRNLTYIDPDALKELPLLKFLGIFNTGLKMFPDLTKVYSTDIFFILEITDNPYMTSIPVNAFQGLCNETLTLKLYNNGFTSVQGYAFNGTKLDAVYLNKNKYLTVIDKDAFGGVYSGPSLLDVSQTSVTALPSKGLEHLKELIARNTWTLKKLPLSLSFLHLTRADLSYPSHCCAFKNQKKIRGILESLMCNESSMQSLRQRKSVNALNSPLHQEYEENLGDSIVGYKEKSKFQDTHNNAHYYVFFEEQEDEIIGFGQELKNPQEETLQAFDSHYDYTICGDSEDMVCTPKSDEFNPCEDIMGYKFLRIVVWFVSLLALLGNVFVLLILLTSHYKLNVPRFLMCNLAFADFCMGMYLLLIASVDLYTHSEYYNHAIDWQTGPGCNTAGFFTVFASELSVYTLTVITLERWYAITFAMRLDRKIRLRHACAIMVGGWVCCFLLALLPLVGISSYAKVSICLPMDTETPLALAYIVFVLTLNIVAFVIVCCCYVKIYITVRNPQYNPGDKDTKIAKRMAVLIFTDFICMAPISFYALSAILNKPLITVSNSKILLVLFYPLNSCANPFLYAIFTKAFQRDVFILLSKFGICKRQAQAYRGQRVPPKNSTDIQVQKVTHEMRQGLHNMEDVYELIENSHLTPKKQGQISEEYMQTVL
For orientation: Quantitative high-throughput screening tests each substance at several concentrations.

The nature of assay [2]: qHTS assay to identify small molecule agonists of the hypoxia (HIF-1) signaling pathway - cell viability counter screen (AID 1224844; calls by dose curve; note: nearly all actives have a fitted effect of over 50% in size; note: potency is the fitted concentration of half-maximal effect). An outline of the steps: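 In this counter screen, HRE-bla ME-180 cell viability after 17 hrs of compound exposure at 37C was read by CellTiter-Glo luminescence, multiplexed with the beta-lactamase reporter measurement.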
Assay [3] can be described thus: qHTS assay to identify small molecule agonists of the hypoxia (HIF-1) signaling pathway (AID 1224846; active = well fitted activation curve with a large enough effect in the signal ratio in the repeat runs, not every such curve was filed as active; the % refers to the signal ratio; note: % is set by controls: 0 for no effect and ±100 for the full control effect). An outline of the steps:
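ME-180 HRE-bla reporter cells; compounds in DMSO, 17 h at 37C; read-out beta-lactamase via CCF4-AM FRET.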

The nature of assay [4]: qHTS assay to identify small molecule agonists of H2AX - cell viability counter screen (AID 1224847; calls by dose curve; note: nearly all actives have a fitted effect of over 30% in size; note: potency is the fitted concentration of half-maximal effect). An outline of the steps:
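Quantitative HTS viability measurement: CHO-K1 wild-type cells in serum (10% FBS) medium, short 3 hr drug exposure at 37C with 0.76% DMSO, CellTiter-Glo luminescent detection.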

A short description of assay [5]: qHTS RealTime-Glo MT Cell Viability Assay in HepG2 cells - 24 hour (AID 1224867). Note: nearly all actives have a fitted effect of over 50% in size. Note: potency is the fitted concentration of half-maximal effect. An outline of the steps:
(§1)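 Luminescence read-out: viable HepG2 cells reduce a prosubstrate to a NanoLuc substrate, giving a signal proportional to live cell number. Reads taken at 0, 8, 16, 24, 32 and 40 h of compound exposure at 37 C.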

The nature of assay [6]: qHTS RealTime-Glo MT Cell Viability Assay in HEK293 cells - 32 hour (AID 1224868). Note: nearly all actives have a fitted effect of over 50% in size. Note: potency is the fitted concentration of half-maximal effect. An outline of the steps:
(§2)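 Nonlytic real-time viability readout: viable cells convert prosubstrate to NanoLuc substrate, giving luminescence proportional to live cell number. HEK293, 600 cells/well, compound added after 5 h, continuous culture at 37 C.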

A short description of assay [7]: A CellTox Green Cytotoxicity Assay to monitor cytotoxicity in HEK293 cells - 0 hour (AID 1224869). For Cytotoxicity: % is set by controls: 0 for no effect and ±100 for the full control effect. Note: nearly all actives have a fitted effect of over 50% in size. Note: potency is the fitted concentration of half-maximal effect. An outline of the steps: (§3)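 Real-time, in one plate: 600 HEK293 cells/well with dead-cell DNA dye, pinned compound after 5 h, 37 C incubation over 40 h; viable cells give no appreciable fluorescence.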
The nature of assay [8]: qHTS RealTime-Glo MT Cell Viability Assay in HepG2 cells - 40 hour (AID 1224870). Note: nearly all actives have a fitted effect of over 50% in size. Note: potency is the fitted concentration of half-maximal effect. The gist of the method: (§4)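 Real-time viability: cells seeded at 600 per well together with NanoLuc and cell-permeant prosubstrate, compounds added after 5 h incubation. Luminescence tracked at 0, 8, 16, 24, 32 and 40 h of exposure.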
Assay [9] is described as follows: A CellTox Green Cytotoxicity Assay to monitor cytotoxicity in HEK293 cells - 40 hour (AID 1224871). Note: nearly all actives have a fitted effect of over 45% in size. Note: potency is the fitted concentration of half-maximal effect. The gist of the method:
as §3

Assay [10] in a line: qHTS RealTime-Glo MT Cell Viability Assay in HEK293 cells - 16 hour (AID 1224872). Note: nearly all actives have a fitted effect of over 50% in size. Note: potency is the fitted concentration of half-maximal effect. The gist of the method: as §2
The nature of assay [11]: qHTS RealTime-Glo MT Cell Viability Assay in HEK293 cells - 40 hour (AID 1224874). Note: nearly all actives have a fitted effect of over 50% in size. Note: potency is the fitted concentration of half-maximal effect. The conditions noted are these: RealTime-Glo luminescence; max response: stronger effect = lower value. An outline of the steps: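 Kinetic, non-lysing viability readout. Seed HEK293 (600/well) with reagent, incubate 5 h at 37 C/5% CO2, pin 23 nL compound in DMSO, incubate at 37 C, read luminescence at 0, 8, 16, 24, 32, 40 h.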

The nature of assay [12]: A CellTox Green Cytotoxicity Assay to monitor cytotoxicity in HEK293 cells - 24 hour (AID 1224875). Note: % is set by controls: 0 for no effect and ±100 for the full control effect; nearly all actives have a fitted effect of over 45% in size. An outline of the steps: as §3
Assay [13] can be described thus: A CellTox Green Cytotoxicity Assay to monitor cytotoxicity in HepG2 cells - 16 hour (AID 1224876). Note: nearly all actives have a fitted effect of over 45% in size. Note: potency is the fitted concentration of half-maximal effect. The gist of the method:
(§5)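 Cytotoxicity was tracked as dead-cell DNA fluorescence in HepG2 cells treated with test compounds at 37 C; each time-point value comes from one kinetic series spanning 0, 8, 16, 24, 32 and 40 h.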

Assay [14] in a line: qHTS RealTime-Glo MT Cell Viability Assay in HepG2 cells - 32 hour (AID 1224877). Note: nearly all actives have a fitted effect of over 55% in size. Note: potency is the fitted concentration of half-maximal effect. An outline of the steps: as §1
A short description of assay [15]: A CellTox Green Cytotoxicity Assay to monitor cytotoxicity in HepG2 cells - 24 hour (AID 1224878). Note: nearly all actives have a fitted effect of over 45% in size. Note: potency is the fitted concentration of half-maximal effect. An outline of the steps:
as §5

A short description of assay [16]: A CellTox Green Cytotoxicity Assay to monitor cytotoxicity in HepG2 cells - 40 hour (AID 1224879). Note: nearly all actives have a fitted effect of over 40% in size. Note: potency is the fitted concentration of half-maximal effect. The gist of the method: as §5
Assay [17] is described as follows: qHTS assay to identify small molecule agonists of the estrogen related receptor (ERR) signaling pathway from Tox21 library (AID 1224849; calls by dose curve; note: % is set by controls: 0 for no effect and ±100 for the full control effect; nearly all actives have a fitted effect of over 15% in size). The conditions noted are these: ERR reporter cell line, ONE-Glo luciferase, 18 h. The gist of the method: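 Luciferase activity in ERR pathway reporter cells served as the agonist readout; exposure lasted 18 h at 37 C, with ONE-Glo detection after 30 min at room temperature.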

A short description of assay [18]: qHTS RealTime-Glo MT Cell Viability Assay in HepG2 cells - 8 hour (AID 1224873). Note: nearly all actives have a fitted effect of over 55% in size. Note: potency is the fitted concentration of half-maximal effect. An outline of the steps: as §4
A short description of assay [19]: qHTS assay to identify small molecule agonists of H2AX (AID 1224845; active = well fitted activation curve with a large enough effect in the signal ratio in the repeat runs, not every such curve was filed as active; the % refers to the signal ratio; note: % is set by controls: 0 for no effect and ±100 for the full control effect). The gist of the method: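 Phospho-H2AX Ser139 measured by HTRF (ex 320 nm; em 665 and 620 nm) after 24 hr antibody incubation. Compounds, 15 concentrations, 0.76% DMSO, were applied to CHO-K1 cells for 3hr at 37C before lysis.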
Assay [20] can be described thus: qHTS assay to identify small molecule antagonists of the estrogen related receptor (ERR) signaling pathway from Tox21 library (AID 1224848). An outline of the steps:
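ERR cell line, 2,000 cells/well. 6 h settle, then compound (DMSO) added; 18 h at 37 C; ONE-Glo luminescence after 30 min RT.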

Structures are written as SMILES. Several values for one entry are separate records, joined by “and”; a condition that tells them apart may be missing. Equal entries are not always repeated. Records with an inconclusive call do not appear. A structure can be active in one record and inactive in another. Activity calls are given as the source filed them. Unless noted, calls come from the whole dose curve; as a rule, active = well fitted curve in the direction sought with a large enough effect in the repeat runs; inconclusive = weak or mixed curves; inactive = no such curve, though single readings can be large; an effect the other way counts as inactive or inconclusive.

`N#CC(Br)Br`: the Potency entry in assay [1], in [2], in assay [4], in assay [5], in [6] and in assay [7] was “inactive” in each case. The Potency result in assay [8], in [9], in assay [10], in assay [12], in assay [13] and in assay [14] was “inactive” in each case. Moreover, the Potency result in assay [15] and in assay [16] was “inactive” in each case. Further, the compound was called inactive in assay [3]. In addition, the max response in assay [11] was -17% (inactive) and 1.39% (inactive).
Consider `O=P(Oc1ccccc1)(Oc1ccccc1)Oc1ccccc1`, for which the Potency in assay [1] was 12.1 µM (active) and 9.69 µM (active); in assay [4], 89.3 µM (active) and inactive. The Potency entry in assay [2], in assay [5], in [6], in [7], in assay [8] and in [9] was “inactive” each time. The Potency entry in assay [10], in [18], in assay [12], in assay [13], in assay [14] and in assay [15] was “inactive” throughout. For the same compound, the Potency entry in [16] was “inactive”. In addition, in assay [3], the outcome was inactive. Moreover, the activity change, positive = activation in [17] (at 92.4 µM (top of the series)) is -19.4% (inactive) and -25.7% (inactive). Also, the max response in assay [11] was -17.9% (inactive) and -13.8% (inactive).
In the case of `O=C(Nc1ccc(Br)cc1)c1cc(Br)cc(Br)c1O`, the Potency entry in assay [1], in assay [19], in assay [5], in [10] and in assay [18] was “inactive” each time. Moreover, the Potency in assay [2] was 38.8 µM (active) and 24.5 µM (active); in assay [4], 28.3 µM (active) and 35.7 µM (active) and 39.1 µM (active); in assay [20] it was 12.2 µM (active); in [6] it was 21.8 µM (active) and 21.9 µM (active); in assay [7], “inactive and 38.9 µM (active)”; in assay [8], 43.5 µM (active). Further, the Potency in assay [9] is 38.9 µM (active) and inactive; in assay [11], 17.3 µM (active) and 19.5 µM (active); in [13] it was “inactive and 43.6 µM (active)”; in assay [15], 38.9 µM (active); in assay [16], 19.4 µM (active) and 24.5 µM (active) and 23.9 µM (active). The activity change, positive = activation in [17] (at 42.5 µM (top of the series)) is -35.9% (inactive); in assay [17] (at 92.4 µM (top of the series)), -31.1% (inactive) and -48% (inactive).
Regarding `CCC(C)(c1ccc(O)cc1)c1ccc(O)cc1`, the Potency result in assay [1], in assay [2], in [4], in assay [5], in assay [7] and in assay [8] was “inactive” each time. Further, the Potency entry in [9], in assay [12], in [13], in assay [14], in assay [15] and in assay [16] was “inactive” each time. For the same compound, the compound was classed as inactive in assay [3]. The Potency in assay [20] is 54.5 µM (active). Also, the activity change, positive = activation in [17] (at 92.4 µM (top of the series)) is -28.1% (inactive) and -37.5% (inactive).
Take `C=C(C)[C@H]1Cc2c(ccc3c2O[C@@H]2COc4cc(OC)c(OC)cc4[C@@H]2C3=O)O1`: the Potency in [1] is 24.7 µM (active) and 17.2 µM (active) and 26.6 µM (active); in [20], 39.1 nM (active) and 9.7 nM (active) and 10.6 nM (active); in assay [5], 27.9 µM (active) and 27.5 µM (active); in assay [6], 55.7 nM (active) and 11 nM (active) and 47.7 nM (active); in assay [8], 44.2 µM (active) and 27.5 µM (active); in assay [10] it was 88.2 nM (active) and 15.5 nM (active) and 107 nM (active). The Potency is 24.5 µM (active) and inactive in [18]; 55.7 nM (active) and 11 nM (active) and 47.7 nM (active) in [11]; 44.2 µM (active) and 27.5 µM (active) in assay [14]; 49.6 µM (active) and 38.9 µM (active) in [15]; 24.9 µM (active) and 24.5 µM (active) in assay [16]. In addition, the Potency result in assay [2], in assay [19], in assay [7], in assay [9], in [12] and in assay [13] was “inactive” each time. For the same compound, in assay [3], the call was inactive. The activity change, positive = activation is -51.1% (inactive) in assay [17] (at 42.5 µM (top of the series)); -64.6% (inactive) and -64.1% (inactive) in assay [17] (at 92.4 µM (top of the series)).
For the compound `Nc1ccc(-c2ccccc2)cc1`, the Potency entry in [1], in assay [19], in assay [5], in assay [7], in [8] and in assay [9] was “inactive” each time. Moreover, the Potency entry in [18], in assay [12], in [13], in [14], in assay [15] and in [16] was “inactive” each time. Also, the Potency in assay [2] was 28.3 µM (active) and inactive; in assay [6], 7.98 µM (active) and inactive; in [10] it was 10 µM (active) and inactive; in [11], 10 µM (active). Besides, in assay [3], the call was inactive. For the same compound, the max response in assay [11] is -19.4% (inactive).

The values are drawn from PubChem BioAssay (Tox21).
